Data reported in the supplement of paper PMC11417369.
Over roughly 25,000 sequences, “ln(normalized median fluorescence intensity)” has its median near 9.7; the highest 2% begin near 11. This is one part of a sample in which the highest values are shown more often than they occur.

test system: PfAP2-HC AP2 domain (GST-tagged); test: gcPBM binding intensity (ln(normalized median fluorescence intensity)); higher = stronger DNA binding
In short: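 The highest Masliner-normalised natural-log median intensity across replicate spots of either probe orientation is reported as binding intensity. GST-tagged P. falciparum DNA-binding domains expressed in E. coli were applied for 1 h to an Agilent 4 × 180k array of primer-extended double-stranded 36-bp intergenic genomic probes plus negative controls, and bound protein was detected with Alexa488 anti-GST antibody and scanned at 488 nm.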

| Sequence | gcPBM binding intensity (ln) |
| --- | --- |
| ACATATACAAGACACACACACAACGTTTTAATAAAT [CACACA_site7017] | 11.2 |
| ATCATTTGCTCACGCACACACACATAAAAAGAAAAA [CACACA_site4349] | 10.2 |
| ATTCATTCATATGTTACACACACACGCCCACATAAA [CACACA_site7513] | 10.6 |
| ATTTTTTCTTTTTTTTTTCCGTTTTTTTGGACATTT [CACACA_negctrl_site1174] | 9.75 |
| AAACAATTTAGACATACACACAAAAATAATATTATA [CACACA_site384] | 10.3 |
| TACTTACCAAAATACACACACACACTAGATATATAA [CACACA_site5096] | 11.3 |
| AAAAAAAATAAACACACACACATACCCATAAATATA [CACACA_site5980] | 10.4 |
| TATAATAATCCACAAGCACACACACCCACATATATA [CACACA_site8343] | 11.3 |
| ATATATAAATTTTAGTGTACATTAATTTTTTTTTTT [XGTACX_site7782] | 9.64 |
| TCATTTCACAGACACACACACACAATATATTTCCTT [CACACA_site9295] | 10.8 |
| TTTCCAAATTGTTGACGGACACTCACGAATAGTTAT [XGTACX_site5720] | 9.63 |
| CAAAAAAACAAACACACACACACACCCATATATATA [CACACA_site3653] | 11.5 |
| ATATAAATATTCCACACACACACAAAAAAAAAAAAA [CACACA_site7678] | 11 |
| AAAAAACACGCGCACACACACACACGCGCCCACATA [CACACA_site7106] | 11.1 |
| ATTAAATAAAATCATGCACACAATATATATTTTAAG [CACACA_site2495] | 9.71 |
| ACAATTTACACTTAAACACACAAAAAAAAGTTATAT [CACACA_site7056] | 9.98 |
| ACATATACAAAACACACACACAACGTTTTAATAAAT [CACACA_site1979] | 10.7 |
| AGAAAATACACGCATACACACACACCCACCCACATA [CACACA_site8115] | 11.3 |
| AATTTTTTTTTTTTTTTTTTTTATATATGTGTGTGT [XGTACX_negctrl_site129] | 11 |
| TGGTAATCCACATACACACACACATACACATATATA [CACACA_site2727] | 10.3 |
| AAAAAAAAAAAAAAAACACACATATATCTATAATAT [CACACA_site6665] | 9.84 |
| AATATTCGTAATTGATGTACTTGTAATTCATACATT [XGTACX_site8314] | 9.67 |

| Sequence | gcPBM binding intensity (ln) |
| --- | --- |
| AAAAAAAAAAGAAACACACACATATATATATAGAAT [CACACA_site1777] | 10.3 |
| AAAAAACATACATACACACACATAAATATATATATT [CACACA_site2699] | 10.4 |
| CAAAGACACAAACACACACACACATACATACATACA [CACACA_site453] | 11.3 |
| TATACATACCCACCCACACACAAAAAAAAAAAAAAA [CACACA_site4632] | 10.2 |
| TATAAATACATCCTATACTTCTCTTTTACAGTTTTA [CACACA_negctrl_site1283] | 9.62 |
| GATTTATACAAATATGTACACACTAAATATATATTA [CACACA_site455] | 9.83 |
| AACAAAAATGAAAAAACACACATAACATATATAAAT [CACACA_site740] | 10.1 |
| AATAAGCATAGACACACACACAAAAAAAAAAAAAAA [CACACA_site6476] | 10.1 |
| TATATAACTAAAATAACACACATATATAAAAATATA [CACACA_site7416] | 9.88 |
| ACTTGACACCAACACACACACATATATAAAAAAAAA [CACACA_site756] | 11 |
| CAAATACAGAAACACACACACATATACATATATATA [CACACA_site3498] | 10.4 |
| CACCCCCACAGACACACACACACACCCATATATATA [CACACA_site364] | 10.6 |
| AATTTGTTGAAACACACACACACATACATATATATA [CACACA_site2287] | 11.3 |
| AAAACTTTTAGTTATACACACAACATAGAAAATATT [CACACA_site6287] | 9.84 |
| AAATATATATACCACACACACATACCTCTATTTGTA [CACACA_site1854] | 11.1 |
| AACGATTTACATCACTGTACTAATGATATACCTCAT [XGTACX_site7463] | 9.85 |
| AAGAAAAACTTTACGTGTACCAAACATCCTGCCAAC [XGTACX_site598] | 9.91 |
| AAAAAATATAAAAAAACACACAAAAAAAAAAAAAAA [CACACA_site1382] | 9.71 |
| TATTACATACCTTATTGTACAAATTATATATTAAAG [XGTACX_site7334] | 9.54 |
| GTATAATTGGAAATTACACACCTTAGAATGTAACAT [CACACA_site4059] | 9.68 |
| AAAACAAATTAAAATCGTACAATTATAATGTTAATG [XGTACX_site180] | 9.7 |
| AAAACTATAAAAATTTTACACACTGTTTTTAAATAA [CACACA_site3667] | 9.57 |
